{"source": "PubChem BioAssay AID588397", "about": "(National Center for Advancing Translational Sciences (NCATS), 2011)", "note": "Among all 1,300 compounds or so, about 1,000 (77%) were called active. Roughly 7% stayed inconclusive and do not appear here. Calls follow the shape of the dose curve; as a rule, active = well fitted inhibition curve with a large enough effect; inconclusive = small, poorly fitted or top-dose-only effect; inactive = no such curve, though single readings can be large or run the other way. So high a share suggests a set chosen from earlier hits. The list shows a part of the results. Potency is read from the fitted curve at half-maximal effect.", "data": [{"assay": "qHTS of small molecules that selectively kill Giardia lamblia: Hit Validation;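 also: viability measured as ATP content by luminescence so killing lowers signal; nearly all actives have a fitted effect of over 65% in size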.", "conditions": "Giardia lamblia trophozoite viability, dose-response; series mostly up to 38.3 µM", "description": "Giardia lamblia is a human pathogen afflicting impoverished nations, and the most common cause of outbreaks of diarrhea in the United States. Giardia has been classified by the CDC as a category B bioterrorism organism. The favored anti giardiasis drugs in the US are metronidazole or tinidazole, compounds that have undesirable side effects. Moreover, increasing resistance to drug regimes and recurrence are a concern. It is thus clear that alternative drug treatments are needed.\nIn a collaboration between the University of Maryland, College Park and the NIH Chemical Genomics Center, a bioluminescence Giardia viability assay based on the trophozoites' ATP content was developed. This assay is suitable for high throughput screening, and miniaturized the assay for compound screening in 1536-well plates. The goal of the project is to screen the Molecular Libraries Small Molecule Repository (MLSMR) for compounds that selectively kill Giardia trophozoites.\nNIH Chemical Genomics Center [NCGC]\nNIH Molecular Libraries Probe Centers Network [MLPCN]\nAssay Submitter (PI): Osnat Herzberg, University of Maryland, College Park, MD.\n1. Dispense 2 ul/well media\n2. Dispense 23 nl/well compounds\n3. Dispense 4 ul/well Giardia trophozoites at a concentration of 100 cells/well\n4. Incubate 48 hrs at 37 deg C anaerobically\n5. Dispense 4 ul/well ATPLite 1-Step Luminescence assay kit\n6. Incubate 15-30 min at room temperature\n7. Read luminescence signal on ViewLux plate reader", "values": [{"smiles": "CC1CN(c2ccc([N+](=O)[O-])c3cccnc23)CC(C)N1", "note": "(centres undefined)", "Potency": "1300 nM (active)"}, {"smiles": "CC1CC(C)CC(C)C(O)C(C#N)=CC=CCC(C2CCCC2C(=O)O)OC(=O)CC(O)C(C)C1", "note": "(centres undefined)", "Potency": "326 nM (active)"}, {"smiles": "O=[N+]([O-])c1cc([As](=O)(O)O)ccc1O", "Potency": "5790 nM (active)"}, {"smiles": "COc1ccc(OC(=O)N2C/C(=C/c3ccccc3)C(=O)/C(=C\\c3ccccc3)C2)cc1", "Potency": "1160 nM (active)"}, {"smiles": "O=[N+]([O-])c1cc([As](=O)(O)c2ccc(O)c([N+](=O)[O-])c2)ccc1O", "Potency": "818 nM (active)"}, {"smiles": "Fc1ccc(C2NCCc3[nH]cnc32)cc1", "note": "(centres undefined)", "Potency": "inactive"}, {"smiles": "COc1ccc(C[C@H]2NC[C@H](O)[C@H]2OC(C)=O)cc1", "Potency": "650 nM (active)"}, {"smiles": "O=[N+]([O-])c1ccc(-c2ccccc2)c([As](=O)(O)O)c1", "Potency": "259 nM (active)"}, {"smiles": "ClCCOCCCl", "Potency": "inactive"}, {"smiles": "CN1CCN(c2ccc([N+](=O)[O-])c3cccnc23)CC1", "Potency": "1030 nM (active)"}, {"smiles": "CC(=O)OC1(C)CC(C)C(=O)C(C(O)CC2CC(=O)NC(=O)C2)C1", "note": "(centres undefined)", "Potency": "18.3 nM (active)"}, {"smiles": "COc1ccc(CC2NCC(O)C2OC(C)=O)cc1", "note": "(centres undefined)", "Potency": "1030 nM (active)"}, {"smiles": "Cn1nc(-c2ccccc2)nc2c(=O)n(C)c(=O)nc1-2", "Potency": "163 nM (active)"}, {"smiles": "Cc1ncc([N+](=O)[O-])n1CCOC(N)=O", "Potency": "3260 nM (active)"}, {"smiles": "C[C@H]1C[C@@H](C)C(=O)[C@@H]([C@H](O)CC2CC(=O)NC(=O)C2)C1", "Potency": "72.9 nM (active)"}, {"smiles": "COC12C(COC(N)=O)C3=C(C(=O)C(C)=C(N)C3=O)N1CC1C2N1C", "note": "(centres undefined)", "Potency": "5790 nM (active)"}, {"smiles": "CN(C)C(=O)Oc1ccc(Br)c2ccccc12", "Potency": "inactive"}, {"smiles": "O=c1c2ccccc2nc(/C=C/c2ccc(O)cc2)n1-c1cccc(O)c1", "Potency": "inactive"}, {"smiles": "Cc1nc2c(=O)n(C)c(=O)nc-2n(C)n1", "Potency": "259 nM (active)"}, {"smiles": "Cc1ncc([N+](=O)[O-])n1CCOc1nonc1N", "Potency": "1030 nM (active)"}, {"smiles": "CN(c1ccccc1)c1ccc([N+](=O)[O-])c2nonc12", "Potency": "410 nM (active)"}, {"smiles": "O=[N+]([O-])c1oc2ccc3ccccc3c2c1CCO", "Potency": "51.6 nM (active)"}, {"smiles": "CC1=C(N2CC2)C(=O)C(CO)=C(N2CC2)C1=O", "Potency": "115 nM (active)"}, {"smiles": "c1ccc2c(c1)[IH]c1ccccc1-2", "Potency": "460 nM (active)"}, {"smiles": "CC(C)(O)C1C2OC(=O)C1C1(O)CC3OC34C(=O)OC2C14C", "note": "(centres undefined)", "Potency": "inactive"}, {"smiles": "CCCCn1c(=O)c(C(=O)NCc2ccccc2OC)c(O)c2ccccc21", "Potency": "inactive"}, {"smiles": "COC(=O)c1nc(-c2ccc3c(n2)C(=O)C(N)=C(OC)C3=O)c(N)c(-c2ccc(OC)c(OC)c2O)c1C", "Potency": "2590 nM (active)"}, {"smiles": "CNC(=O)Oc1cccc(-c2cn3cc(Cl)ccc3n2)c1", "Potency": "2050 nM (active)"}, {"smiles": "C=CC1CN2CCC1CC2[C@@H](OC(=O)c1ccc(OC)cc1)c1ccnc2ccccc12", "note": "(some centres undefined)", "Potency": "818 nM (active)"}, {"smiles": "COC(=O)C12OCC34C(CC5C(C)=C(O)C(=O)CC5(C)C3C(O)C1O)OC(=O)C(OC(=O)/C=C(\\C)C(C)C)C24", "note": "(centres undefined)", "Potency": "579 nM (active)"}, {"smiles": "NN=C(N)N", "Potency": "inactive"}, {"smiles": "C[C@@H]1C[C@@H]([C@H](O)CC2CC(=O)NC(=O)C2)C(=O)[C@@H](C)C1", "Potency": "183 nM (active)"}, {"smiles": "O=c1c2ccccc2nc(/C=C/c2ccc([N+](=O)[O-])o2)n1-c1ccc(O)cc1", "Potency": "290 nM (active)"}, {"smiles": "CCOc1ccc(-c2cc(C(=O)N3CCC4(CC3)OCCO4)c3ccccc3n2)cc1", "Potency": "7290 nM (active)"}, {"smiles": "[Hg+][c]1ccccc1", "Potency": "4100 nM (active)"}, {"smiles": "NC(=O)c1cc(N2CC2)c([N+](=O)[O-])cc1[N+](=O)[O-]", "Potency": "650 nM (active)"}, {"smiles": "CC(=O)OC[C@]12CCC(C)=C[C@H]1O[C@@H]1[C@H](O)[C@@H](OC(C)=O)[C@@]2(C)[C@]12CO2", "Potency": "5160 nM (active)"}, {"smiles": "CCOC(=O)C1CCCN(c2ccc([N+](=O)[O-])c3nonc23)C1", "note": "(centres undefined)", "Potency": "1160 nM (active)"}, {"smiles": "COC1/C=C/C=C(\\C)Cc2cc(O)c(Cl)c(c2)N(C)C(=O)CC(OC(=O)C(C)C)C2(C)OC2C(C)C2CC1(O)NC(=O)O2", "note": "(centres undefined)", "Potency": "460 nM (active)"}, {"smiles": "Cc1cc([N+](=O)[O-])c2ccccc2[n+]1[O-]", "Potency": "206 nM (active)"}, {"smiles": "C[N+]12CCC(CC1)C(=C(c1ccccc1)c1ccccc1)C2", "Potency": "inactive"}, {"smiles": "Cc1ccc(-c2nc3c(=O)n(C)c(=O)nc-3n(C)n2)cc1", "Potency": "103 nM (active)"}, {"smiles": "COC(COC(N)=O)C1=C(N2CC2)C(=O)C(C)=C(N2CC2)C1=O", "note": "(centres undefined)", "Potency": "729 nM (active)"}, {"smiles": "CC1CC(C)(O)CC(C(O)CC2CC(=O)NC(=O)C2)C1=O", "note": "(centres undefined)", "Potency": "146 nM (active)"}, {"smiles": "Cc1ccc(C(c2nnnn2Cc2ccccc2)N2CC=C(c3ccc(F)cc3)CC2)cc1", "note": "(centres undefined)", "Potency": "inactive"}, {"smiles": "Cc1nnc2ccc(-c3cccc(C(F)(F)F)c3)nn12", "Potency": "inactive"}, {"smiles": "COC(/C(C)=C/C=C/C(C)=C/c1coc(C)n1)C(C)C1CC(O)C2(C)OC2C=CC(C)C2CC(CC(=O)O2)CC2OC2C(=O)O1", "note": "(centres undefined)", "Potency": "23.1 nM (active)"}, {"smiles": "c1ccc2c(c1)[I+]c1ccccc1-2", "Potency": "146 nM (active)"}, {"smiles": "Cc1cccc(-n2c(/C=C/c3ccc([N+](=O)[O-])o3)nc3ccccc3c2=O)c1", "Potency": "1630 nM (active)"}, {"smiles": "CCn1nc(/C=C/c2ccccc2)nc2c(=O)n(C)c(=O)nc1-2", "Potency": "146 nM (active)"}, {"smiles": "CN1CCCN(c2ccc([N+](=O)[O-])nc2)CC1", "Potency": "6500 nM (active)"}, {"smiles": "O=[N+]([O-])c1ccc(O)c([N+](=O)[O-])c1", "Potency": "2310 nM (active)"}, {"smiles": "CC1Oc2cc3c(-c4c(O)cc(O)c5c(O)c6c(cc45)OC(C)C(C)C6=O)c(O)cc(O)c3c(O)c2C(=O)C1C", "note": "(centres undefined)", "Potency": "1030 nM (active)"}, {"smiles": "Cc1nc2ccccc2c(=O)n1-c1cc([N+](=O)[O-])cc([N+](=O)[O-])c1", "Potency": "10300 nM (active)"}]}]}
